Our source for the potency estimated from few doses values is article PMC11062922 (Nature Chemical Biology, 2023).

Common to all, as to parameters: species or system human, MV4-11 + K-562 + COLO205 + SK-N-BE2 + OVCAR-8
For test [1], the system named is ABL1. Conditions: read-out: apparent Kd, n = 1.
For test [2], the system named is ABL2. Conditions: read-out: apparent Kd, n = 1.
Test [3] relates to BTK. The conditions noted are these: read-out: apparent Kd, n = 1.
Test [4] deals with CIT. Conditions: read-out: apparent Kd, n = 1.
Test [5] has as its system EPHB1. The conditions noted are these: read-out: apparent Kd, n = 1.
Test [6] deals with LCK. The conditions noted are these: read-out: apparent Kd, n = 1.
The subject of test [7] is MAPK14. Conditions: read-out: apparent Kd, compound concentrations: 100 nM and 1000 nM (sheet 'Samples'), n = 1.
Test [8] deals with PTK6. The conditions noted are these: read-out: apparent Kd, n = 1.
Test [9] has as its system ACVR1B. Conditions: read-out: apparent Kd, n = 1.
In test [10] the test system is AURKB. The conditions noted are these: read-out: apparent Kd, n = 1.
Test [11] deals with NUAK2. The conditions noted are these: read-out: apparent Kd, n = 1.
The subject of test [12] is RPS6KA3. Conditions: read-out: apparent Kd, n = 1.
In test [13] the test system is TTK. Conditions: read-out: apparent Kd; compound concentrations:100 nM and 1000 nM (sheet 'Samples'); n = 1.
The subject of test [14] is PAK6. Conditions: read-out: apparent Kd, n = 1.
The test system of test [15] is PKN2. Conditions: read-out: apparent Kd, n = 1.
The subject of test [16] is RPS6KB1. The conditions noted are these: read-out: apparent Kd, n = 1.
Where [17] appears, read: compound concentrations:100 nM and 1000 nM (sheet 'Samples').

Like-named read-outs stand apart in the source and are kept apart here.

Take `CC(C)N1CCC(n2cnc(-c3ccc(F)cc3)c2-c2ccnc(N)n2)CC1` [SB-223132]: the potency estimated from few doses was 1110 nM in test [1] (setting [17]); 723 nM in test [2] (setting [17]); 842 nM in [3] (setting [17]); 886 nM in test [4] (setting [17]); 656 nM in test [5] (setting [17]); 880 nM in test [6] (setting [17]). Moreover, the potency estimated from few doses in test [7] (CATDS: 8.3649714811029202E-2) was 40 nM; in [8] (setting [17]) it was 1390 nM.

With `CNC(=O)c1ccccc1Nc1nc(Nc2ccc(N3CCOCC3)cc2)ncc1Cl.Cl` [GSK1576028A], the potency estimated from few doses in test [1] (setting [17]) is 1640 nM; in test [9] (setting [17]) it was 243 nM; in test [10] (setting [17]), 55 nM; in test [3] (setting [17]), 256 nM; in [6] (setting [17]) it was 234 nM; in test [11] (setting [17]), 1370 nM. In addition, the potency estimated from few doses in [8] (setting [17]) was 297 nM; in test [12] (setting [17]), 549 nM; in test [13], 2100 nM.

Turning to `Cl.Nc1c(C(=O)c2cccc(C#CCN3CCCCC3)c2)cnn1-c1ccc(F)cc1` [RO1154461-001], the potency estimated from few doses in test [1] (compound concentrations: 100 nM and 1000 nM (sheet 'Samples'), CATDS: 1.29854856136426E-2) was 806 nM; in [2] (compound concentrations: 100 nM and 1000 nM (sheet 'Samples'), CATDS: 1.9255632348685402E-2), 323 nM; in test [3] (compound concentrations: 100 nM and 1000 nM (sheet 'Samples'), CATDS: 1.2670518401124599E-2), 863 nM; in [5] (compound concentrations: 100 nM and 1000 nM (sheet 'Samples'), CATDS: 2.02427776556733E-2), 292 nM; in test [6] (compound concentrations: 100 nM and 1000 nM (sheet 'Samples'), CATDS: 1.3782974497271E-2), 687 nM; in test [11] (compound concentrations: 100 nM and 1000 nM (sheet 'Samples'), CATDS: 1.07977981674066E-2) it was 1430 nM. Moreover, the potency estimated from few doses is 927 nM in test [14] (compound concentrations: 100 nM and 1000 nM (sheet 'Samples'), CATDS: 1.2359364494815299E-2); 717 nM in test [8] (compound concentrations: 100 nM and 1000 nM (sheet 'Samples'), CATDS: 1.35601917152245E-2).

For `CCn1c(-c2nonc2N)nc2c(C#CCN)ncc(OCCCN)c21.O=C(O)C(F)(F)F` [GSK561866B], the potency estimated from few doses in [15] (compound concentrations: 100 nM and 1000 nM (sheet 'Samples'), CATDS: 7.8850535448236003E-2) is 1510 nM; in test [16] (compound concentrations: 100 nM and 1000 nM (sheet 'Samples'), CATDS: 9.0745453411211097E-2), 699 nM.

As to `COc1cccc2c(-c3ccncc3)c(-c3ccc(F)cc3)nn12` [GW468513X], the potency estimated from few doses is 83.3 nM in test [9] (compound concentrations: 100 nM and 1000 nM (sheet 'Samples'), CATDS: 0.110012792882782); 539 nM in test [4] (compound concentrations: 100 nM and 1000 nM (sheet 'Samples'), CATDS: 4.9718513038834899E-2); 42.8 nM in [7] (CATDS: 0.16592681304069401).

Consider `CCOc1nccc2c1nc(-c1nonc1N)n2CC` [SB-737198], for which the potency estimated from few doses is 231 nM in test [15] (compound concentrations: 100 nM and 1000 nM (sheet 'Samples'), CATDS: 0.50424526517456403); 1320 nM in test [16] (compound concentrations: 100 nM and 1000 nM (sheet 'Samples'), CATDS: 0.20646016989107699).

As for `CCn1c(-c2nonc2N)nc2c(-c3ccccc3)ncc(OCCCN)c21.CCn1c(-c2nonc2N)nc2c(-c3ccccc3)ncc(OCCCN)c21.O=C(O)C(F)(F)F.O=C(O)C(F)(F)F` [GSK260205A], the potency estimated from few doses in test [9] (compound concentrations: 100 nM and 1000 nM (sheet 'Samples'), CATDS: 3.5352360337843801E-2) is 755 nM; in test [4] (compound concentrations: 100 nM and 1000 nM (sheet 'Samples'), CATDS: 2.8413357389646399E-2), 1630 nM; in [7] (CATDS: 4.1756268177550598E-2), 478 nM.

Regarding `CCn1c(-c2nonc2N)nc2c(C#CC(C)(C)O)nc(OCCN)cc21.CCn1c(-c2nonc2N)nc2c(C#CC(C)(C)O)nc(OCCN)cc21.Cl.Cl` [GSK902056A], the results for the potency estimated from few doses in test [4] (setting [17]) and in test [15] (setting [17]) were 1340 nM and 581 nM, respectively.

Consider `CN1C[C@@H]2Cn3c(c(C4=C(c5cn(C)c6ccccc56)C(=O)NC4=O)c4ccccc43)C[C@H]2C1.Cl` [RO0320234-001], for which the potency estimated from few doses in [1] (setting [17]) was 93.7 nM; in test [2] (setting [17]), 5.56 nM; in test [10] (setting [17]) it was 444 nM; in test [3] (setting [17]), 86.7 nM; in [5] (setting [17]), 10.4 nM; in test [6] (setting [17]), 134 nM. Besides, the potency estimated from few doses was 843 nM in [11] (setting [17]); 111 nM in test [14] (setting [17]); 970 nM in test [8] (setting [17]); 2100 nM in test [12] (setting [17]); 86.4 nM in test [16] (setting [17]).

With `Clc1cc(Cl)cc(Nc2ccnc(Nc3cc(Cl)cc(Cl)c3)n2)c1` [GSK175726A], the potency estimated from few doses is 83.2 nM in [1] (compound concentrations: 100 nM and 1000 nM (sheet 'Samples'), CATDS: 2.5998529843594201E-2); 7.68 nM in test [2] (compound concentrations: 100 nM and 1000 nM (sheet 'Samples'), CATDS: 0.155143101703651); 461 nM in test [10] (compound concentrations: 100 nM and 1000 nM (sheet 'Samples'), CATDS: 1.17744273258488E-2); 82.1 nM in [3] (compound concentrations: 100 nM and 1000 nM (sheet 'Samples'), CATDS: 2.6199359146872301E-2); 60 nM in test [5] (compound concentrations: 100 nM and 1000 nM (sheet 'Samples'), CATDS: 3.1891027827673897E-2); 125 nM in [6] (compound concentrations: 100 nM and 1000 nM (sheet 'Samples'), CATDS: 2.0638344047220501E-2). The potency estimated from few doses in test [14] (compound concentrations: 100 nM and 1000 nM (sheet 'Samples'), CATDS: 9.3443297736164402E-3) was 1060 nM; in test [8] (compound concentrations: 100 nM and 1000 nM (sheet 'Samples'), CATDS: 9.7207770515578794E-3), 894 nM; in [12] (compound concentrations: 100 nM and 1000 nM (sheet 'Samples'), CATDS: 8.5170276758985107E-3), 1660 nM.
